Experimental data published in PubChem BioAssay AID1159580 (chemical genetic matrix, 2015).
Hit rate of the full screen: of about 5,500 compounds, about 2,000 (36%) were called active. Not shown: some 18% with an inconclusive outcome. No stated cut-off is given here; in the data, active means normalized growth mostly below about 0.91 (no sharp cut-off); inconclusive means no clear call, values can overlap the other calls; inactive means mostly above about 0.92. Some of the results follow.

Experiment: chemical genetic growth profiling, strain panel (AID 1159580);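 further: tested at 20 µM; growth read once vehicle control cultures reached saturation at 30 °C; 1 = growth at the plate median or of vehicle wells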
Conditions: growth OD
[1] = S. cerevisiae deletion strains, locus YDR150W, strain NUM1, stronger effect = lower value
[2] = S. cerevisiae deletion strains, locus YMR263W, strain SAP30, stronger effect = lower value
[3] = S. cerevisiae deletion strains, locus YPL055C, strain LGE1, stronger effect = lower value
[4] = S. cerevisiae deletion strains, locus YPL241C, strain CIN2, stronger effect = lower value

Measured: normalized growth

NCC(O)C1CCCCCCC1 (configuration not stated)
inactive: S. cerevisiae deletion strains, locus YAL040C, strain CLN3, stronger effect = lower value 1.01 | S. cerevisiae deletion strains, locus YCL061C, strain MRC1 (second series), stronger effect = lower value 1.01 | [1] 0.995 | S. cerevisiae deletion strains, locus YDR363W, strain ESC2, stronger effect = lower value 0.994 | S. cerevisiae deletion strains, locus YER002W, strain NOP16, stronger effect = lower value 0.999 | [2] 0.999 | S. cerevisiae deletion strains, locus YNL175C, strain NOP13, stronger effect = lower value 1.01 | S. cerevisiae deletion strains, locus YNL197C, strain WHI3, stronger effect = lower value 1.01 | S. cerevisiae deletion strains, locus YNL224C, strain SQS1, stronger effect = lower value 1 | S. cerevisiae deletion strains, locus YOR083W, strain WHI5 (second series), stronger effect = lower value 1.04 | [3] 0.992 | [4] 1

COc1ccc(CN2C(=O)CSC2c2ccccn2)cc1 (configuration not stated)
inactive: S. cerevisiae deletion strains, locus YAL013W, strain DEP1, stronger effect = lower value 1.01 | S. cerevisiae deletion strains, locus YBR229C, strain ROT2, stronger effect = lower value 0.995 | S. cerevisiae deletion strains, locus YCL061C, strain MRC1, stronger effect = lower value 0.977 | S. cerevisiae deletion strains, locus YDL101C, strain DUN1, stronger effect = lower value 1.01 | S. cerevisiae deletion strains, locus YDL134C, strain PPH21, stronger effect = lower value 1 | [1] 1.01 | S. cerevisiae deletion strains, locus YEL061C, strain CIN8, stronger effect = lower value 1.01 | S. cerevisiae deletion strains, locus YGR078C, strain PAC10, stronger effect = lower value 1.01 | S. cerevisiae deletion strains, locus YHR030C, strain SLT2, stronger effect = lower value 0.998 | S. cerevisiae deletion strains, locus YHR087W, strain rtc3, stronger effect = lower value 1.01 | S. cerevisiae deletion strains, locus YJL187C, strain SWE1, stronger effect = lower value 0.989 | S. cerevisiae deletion strains, locus YJR043C, strain POL32, stronger effect = lower value 0.995 | S. cerevisiae deletion strains, locus YJR075W, strain HOC1, stronger effect = lower value 1.01 | S. cerevisiae deletion strains, locus YKL190W, strain CNB1, stronger effect = lower value 1 | S. cerevisiae deletion strains, locus YLR039C, strain RIC1, stronger effect = lower value 0.97 | S. cerevisiae deletion strains, locus YLR058C, strain SHM2 (second series), stronger effect = lower value 0.991 | S. cerevisiae deletion strains, locus YLR085C, strain ARP6, stronger effect = lower value 0.971 | S. cerevisiae deletion strains, locus YLR262C, strain YPT6, stronger effect = lower value 0.953 | S. cerevisiae deletion strains, locus YML094W, strain GIM5, stronger effect = lower value 1.02 | S. cerevisiae deletion strains, locus YMR219W, strain ESC1, stronger effect = lower value 0.993 | [2] 0.993 | S. cerevisiae deletion strains, locus YNL153C, strain GIM3, stronger effect = lower value 0.999 | S. cerevisiae deletion strains, locus YNL298W, strain CLA4 (second series), stronger effect = lower value 0.994 | S. cerevisiae deletion strains, locus YNL322C, strain KRE1, stronger effect = lower value 1 | S. cerevisiae deletion strains, locus YNR030W, strain Alg12, stronger effect = lower value 1 | S. cerevisiae deletion strains, locus YOL006C, strain TOP1, stronger effect = lower value 0.988 | [3] 1 | [4] 1.07 | S. cerevisiae deletion strains, locus YPR135W, strain CTF4, stronger effect = lower value 0.985 | S. cerevisiae strains, strain wild type, stronger effect = lower value 1
